# Laboratory results: PubChem BioAssay (NCATS)
# Values joined by “and” are separate entries in the source; they are usually repeats but may differ in a detail not shown here. Identical values can stand only once. Results filed as inconclusive are left out. A call without a number means that no potency is given here. Active and inactive are the calls of the source. Unless noted, calls come from the whole dose curve; as a rule, active = well fitted cell-killing curve with a large enough effect; inconclusive = small, poorly fitted or top-dose-only effect; inactive = flat fitted curve, though single readings scatter.
# Key:
# [1] = Cell Viability - LYMP2-007 (AID 979);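 note: cells exposed to compound for 24 h before reading; nearly all actives have a fitted effect of over 60% in size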
# In short: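 Cells are seeded at 2500 per well and rested 5 hr. Compounds are then added over a concentration series for 24 hr at 37 C. CellTiter-Glo is added for 30 min at room temperature before luminescence reading.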
# [2] = Cell Viability - LYMP2-008 (AID 980);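 note: cells exposed to compound for 24 h at 37 °C; nearly all actives have a fitted effect of over 60% in size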
# In short: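 Cells seeded at 2500/well and rested 5 hr at 37 C; compounds added over a concentration range and incubated 24 hr at 37 C; CellTiter-Glo added, 30 min at room temperature; luminescence read and AC50 fitted with Hill model.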
# [3] = Cell Viability - LYMP2-010 (AID 981);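 note: cells exposed to compound for 24 hours at 37 °C; nearly all actives have a fitted effect of over 55% in size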
# In short: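 Steps: seed 2500 LYMP2-010 cells per well; incubate 5 hr at 37 C; add compound; incubate 24 hr at 37 C; add CellTiter-Glo, wait 30 min at room temperature; read luminescence. Concentration-response fitted to Hill equation for AC50.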
# [4] = Cell Viability - LYMP2-012 (AID 982);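 note: cellular ATP by luciferase luminescence where a drop means cytotoxicity; cells exposed to compound for one day before reading; nearly all actives have a fitted effect of over 55% in size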
# [5] = Cell Viability - LYMP2-014 (AID 983);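 note: series mostly up to about 92 µM; cells exposed to compound for 24 h at 37 °C; nearly all actives have a fitted effect of over 50% in size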
# In short: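 Cells are plated at 2500/well and left 5 hr at 37 C. Compounds are added across a concentration range and incubated 24 hr at 37 C in complete medium. CellTiter-Glo is added, and luminescence is read after 30 min at room temperature.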
# [6] = Cell Viability - LYMP2-016 (AID 984);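 note: cells exposed to compound for 24 hours at 37 °C; nearly all actives have a fitted effect of over 55% in size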
# In short: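 Human lymphoblastoid cells (LYMP2-016), 2500/well in complete medium, preincubated 5 hr at 37 C, then compound-treated 24 hr at 37 C. Intracellular ATP read by CellTiter-Glo luminescence after 30 min at room temperature; AC50 from Hill-equation concentration-response fits.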
# [7] = Cell Viability - LYMP2-018 (AID 985);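 note: compound exposure lasted 24 hr at 37 °C; nearly all actives have a fitted effect of over 50% in size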
# In short: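 Seed 2500 lymphoblastoid cells per well, incubate 5 hr at 37 C, add compound and incubate 24 hr at 37 C, add CellTiter-Glo, wait 30 min at room temperature, then read luminescence.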
# [8] = Cell Viability - LYMP2-020 (AID 986);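 note: series mostly up to about 92 µM; cells exposed to compound for 24 h at 37 °C; nearly all actives have a fitted effect of over 55% in size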
# In short: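 Seed 2500 cells per well and incubate 5 hr at 37 C. Add compounds at a concentration series and incubate 24 hr at 37 C. Add CellTiter-Glo, wait 30 min at RT, read luminescence, and fit a Hill curve for AC50.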
# [9] = Cell Viability - LYMP2-022 (AID 987); note: nearly all actives have a fitted effect of over 55% in size
# In short: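 Cells were seeded at 2500 per well, rested 5 hr at 37 C, and treated with titrated compounds for 24 hr at 37 C. Cellular ATP was then quantified by luciferase luminescence, and AC50 values were derived from Hill-modelled concentration-response curves.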
# [10] = Cell Viability - LYMP2-024 (AID 988); note: nearly all actives have a fitted effect of over 60% in size
# In short: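 qHTS cytotoxicity, human lymphoblastoid line, complete medium; 24 h cpd treatment, 37 C; CellTiter-Glo ATP luminescence readout; tetraoctylammonium bromide positive control; AC50 via Hill fit.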
# [11] = Cell Viability - LYMP2-026 (AID 989);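 note: cells exposed to compound for 24 h at 37 °C; nearly all actives have a fitted effect of over 50% in size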
# In short: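 Cells are seeded at 2500 per well and held 5 hr at 37 C. Compounds are added in concentration series for 24 hr, then CellTiter-Glo reagent is applied and luminescence read.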
# [12] = Cell Viability - LYMP1-002 - Assay at 24 hr (AID 993)
# In short: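 Acute toxicity is measured as concentration-dependent loss of cellular ATP in a human lymphoblastoid line (Coriell LYMP1-002) after 24 h treatment in complete medium. ATP is quantified by luciferase luminescence and AC50 derived by Hill modelling.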
# [13] = Cell Viability - LYMP1-002 - Assay at 40 hr (AID 994); note: nearly all actives have a fitted effect of over 60% in size
# In short: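 Cells are plated at 2500 per well and rested 5 hr at 37 C. Compounds are added and incubated 40 hr at 37 C. CellTiter-Glo reagent is added for 30 min at room temperature before luminescence is read.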
# [14] = qHTS Assay for Identification of Small Molecule Inducers of Hypoxia Response (AID 2120; active = well fitted curve in the direction sought with a large enough effect in the signal ratio, with a control signal flat, not every such curve was filed as active; the % refers to the signal ratio)
# In short: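 Cell-based qHTS for reporter induction: hypoxia response element controlled beta-lactamase in ME-180 cells. Compounds incubated 17 h at 37 degrees C; activity from blue/green (460/530 nm) ratio, inducers ranked by AC50.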
# [15] = target: Estrogen receptor (Homo sapiens) (UniProt P03372); assay: qHTS assay for small molecule antagonists of estrogen receptor alpha signaling (AID 588513; active = well fitted curve in the direction sought with a large enough effect in the signal ratio, with a control signal flat, not every such curve was filed as active; the % refers to the signal ratio)
# In short: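 ER-alpha-UAS-bla GripTite HEK 293 cells in medium with 2% charcoal/dextran-treated FBS were preincubated 4 h at 37 C, dosed with compound (1:2 titration), stimulated with 0.5nM 17-beta-estradiol for 18 h, then read by CCF4 beta-lactamase fluorescence.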
# [16] = target: Estrogen receptor (Homo sapiens) (UniProt P03372); assay: qHTS assay for small molecule agonists of estrogen receptor alpha signaling (AID 588514; calls by dose curve; note: nearly all actives have a fitted effect of over 70% in size)
# In short: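 Efficacy is expressed against 20 nM 17-beta-estradiol (100%) and DMSO basal (0%); EC50 from Hill equation. Assay: beta-lactamase reporter in ER-alpha-UAS-bla HEK 293 cells, 18 h compound incubation, CCF4 detection.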
# [17] = target: Bile acid receptor (Homo sapiens) (UniProt Q96RI1); assay: qHTS assay for small molecule antagonists of farnesoid X receptor signaling (AID 588526; calls by dose curve)
# In short: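 Antagonist mode: titrated compounds tested against chenodeoxycholic acid stimulation (normalized to 50 uM CDCA and DMSO) in GeneBLAzer HEK293T cells for 16 h. Beta-lactamase read by CCF4 fluorescence; IC50 from Hill fits.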
# [18] = target: Peroxisome proliferator-activated receptor delta (Homo sapiens) (UniProt Q03181); assay: qHTS assay for small molecule agonists of peroxisome proliferator-activated receptor delta signaling (AID 588534; calls by dose curve)
# In short: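 Agonist-mode qHTS; reporter cells, 5 hrs 37 C pre-incubation; compound titration, 18 hrs 37 C; CCF4 dye, 2 hrs RT; fluorescence read. EC50/efficacy via Hill fit.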
# [19] = qHTS assay for small molecule antagonists of peroxisome proliferator-activated receptor delta signaling (AID 588535; active = well fitted inhibition curve with a large enough effect in the signal ratio, with a control signal flat, not every such curve was filed as active; the % refers to the signal ratio;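 for max response: cells co-treated with a PPAR-delta agonist as stimulator during compound exposure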); settings: HEK293T PPARd-UAS-bla, beta-lactamase FRET ratio, 18 h; 460 nm channel
# In short: (§1)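 Fluorescence from CCF4-loaded GeneBLAzer PPAR-delta-UAS-bla HEK293T cells (2 hrs RT loading) quantified reporter inhibition after an 18 hr, 37 C compound exposure across a titration.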
# [20] = target: Peroxisome proliferator-activated receptor delta (Homo sapiens) (UniProt Q03181); assay: as above
# In short: as §1
# [21] = target: Peroxisome proliferator-activated receptor gamma (Homo sapiens) (UniProt P37231); assay: qHTS assay for small molecule agonists of peroxisome proliferator-activated receptor gamma signaling (AID 588536; active = well fitted curve in the direction sought with a large enough effect in the signal ratio, with a control signal flat, not every such curve was filed as active; the % refers to the signal ratio)
# In short: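 Using GeneBLAzer HEK293 cells, response was quantified by CCF4 fluorescence and normalized between basal DMSO (0%) and rosiglitazone 2 uM (100%); curves yielded half-maximal stimulation concentration and efficacy.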
# [22] = qHTS assay for small molecule agonists of retinoid X receptor alpha signaling (AID 588544; calls by dose curve); settings: HEK293T RXRa-UAS-bla, beta-lactamase reporter, 18 h; 530 nm emission
# [23] = target: Retinoic acid receptor RXR-alpha (Homo sapiens) (UniProt P19793); assay: as above
# [24] = target: Thyroid hormone receptor beta (Homo sapiens) (UniProt P10828); assay: qHTS assay for small molecule agonists of thyroid hormone receptor beta signaling (AID 588545; calls by dose curve)
# In short: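 Compounds were tested as agonists in TR-UAS-bla-GripTite HEK 293 cells. After 18 hrs at 37 C, CCF4 substrate was added and fluorescence read after 2 hrs at room temperature.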
# [25] = qHTS assay for small molecule antagonists of retinoid X receptor alpha signaling (AID 588546); settings: HEK293T RXRa-UAS-bla, beta-lactamase ratio, antagonist mode; measured here: W530 green channel, cytotoxicity proxy;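 note: cells stimulated with 9-cis-retinoic acid as agonist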
# In short: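 Beta-lactamase reporter inhibition, read as CCF4 fluorescence ratio (ex 405, em 460/530 nm) after 2 h at RT. HEK293T UAS-bla cells, 2500/well, were stimulated with 9-cis-RA at 500 or 100 nM final alongside test compound for 18 h at 37 C.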
# Chain of Estrogen receptor (Homo sapiens) (P03372 whole entry, looked up): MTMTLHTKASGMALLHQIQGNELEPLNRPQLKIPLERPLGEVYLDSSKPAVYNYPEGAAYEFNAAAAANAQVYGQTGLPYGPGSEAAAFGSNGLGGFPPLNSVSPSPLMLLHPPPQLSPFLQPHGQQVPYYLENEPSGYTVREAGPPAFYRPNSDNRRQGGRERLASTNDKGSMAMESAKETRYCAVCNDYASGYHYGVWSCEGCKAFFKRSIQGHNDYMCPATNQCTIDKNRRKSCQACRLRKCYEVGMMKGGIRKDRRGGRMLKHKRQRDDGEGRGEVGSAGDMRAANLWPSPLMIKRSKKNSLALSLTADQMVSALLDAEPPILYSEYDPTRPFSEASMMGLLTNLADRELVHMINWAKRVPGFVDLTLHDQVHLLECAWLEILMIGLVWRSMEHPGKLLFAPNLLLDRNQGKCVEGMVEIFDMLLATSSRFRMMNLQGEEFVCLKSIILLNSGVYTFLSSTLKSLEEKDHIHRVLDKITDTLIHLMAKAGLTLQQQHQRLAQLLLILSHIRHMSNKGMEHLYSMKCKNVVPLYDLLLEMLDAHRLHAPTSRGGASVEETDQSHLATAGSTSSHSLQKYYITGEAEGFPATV
# Chain of Peroxisome proliferator-activated receptor delta (Homo sapiens) (Q03181 whole entry, looked up): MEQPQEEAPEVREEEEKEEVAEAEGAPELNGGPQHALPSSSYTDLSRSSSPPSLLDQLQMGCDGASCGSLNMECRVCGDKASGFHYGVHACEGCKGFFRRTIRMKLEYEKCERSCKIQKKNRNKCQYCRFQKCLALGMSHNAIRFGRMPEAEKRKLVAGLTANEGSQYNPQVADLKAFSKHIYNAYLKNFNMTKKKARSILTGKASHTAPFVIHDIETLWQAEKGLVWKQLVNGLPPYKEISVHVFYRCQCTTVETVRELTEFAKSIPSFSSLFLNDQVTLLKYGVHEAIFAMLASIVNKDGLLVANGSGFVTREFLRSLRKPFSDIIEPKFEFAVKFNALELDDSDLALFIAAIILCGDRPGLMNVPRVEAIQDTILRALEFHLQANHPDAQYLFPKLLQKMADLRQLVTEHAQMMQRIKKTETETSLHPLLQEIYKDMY
# Chain of Retinoic acid receptor RXR-alpha (Homo sapiens) (P19793 whole entry, looked up): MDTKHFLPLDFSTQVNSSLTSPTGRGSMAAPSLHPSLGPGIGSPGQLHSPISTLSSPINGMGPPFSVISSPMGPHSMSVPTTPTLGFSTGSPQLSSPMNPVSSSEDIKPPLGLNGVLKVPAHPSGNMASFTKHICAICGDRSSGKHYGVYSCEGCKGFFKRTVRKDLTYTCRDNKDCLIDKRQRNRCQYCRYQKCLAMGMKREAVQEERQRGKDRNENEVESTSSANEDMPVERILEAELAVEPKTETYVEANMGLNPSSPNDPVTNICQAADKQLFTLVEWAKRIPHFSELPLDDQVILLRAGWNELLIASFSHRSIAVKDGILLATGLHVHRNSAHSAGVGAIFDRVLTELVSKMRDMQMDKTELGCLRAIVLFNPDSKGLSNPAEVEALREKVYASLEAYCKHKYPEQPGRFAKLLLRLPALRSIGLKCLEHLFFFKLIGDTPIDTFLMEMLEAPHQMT
# Chain of Thyroid hormone receptor beta (Homo sapiens) (P10828 whole entry, looked up): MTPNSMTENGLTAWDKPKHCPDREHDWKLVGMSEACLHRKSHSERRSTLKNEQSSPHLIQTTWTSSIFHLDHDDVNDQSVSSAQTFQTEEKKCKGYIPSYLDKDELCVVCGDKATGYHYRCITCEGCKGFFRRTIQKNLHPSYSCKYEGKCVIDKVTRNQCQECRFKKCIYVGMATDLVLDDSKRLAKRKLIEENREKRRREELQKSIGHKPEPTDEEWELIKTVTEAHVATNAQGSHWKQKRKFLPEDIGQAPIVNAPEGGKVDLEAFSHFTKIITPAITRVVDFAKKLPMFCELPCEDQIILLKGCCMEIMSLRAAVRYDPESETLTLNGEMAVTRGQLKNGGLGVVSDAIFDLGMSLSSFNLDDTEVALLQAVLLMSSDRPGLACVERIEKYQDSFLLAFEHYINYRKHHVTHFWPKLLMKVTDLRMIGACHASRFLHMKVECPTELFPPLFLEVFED
# Chain of Peroxisome proliferator-activated receptor gamma (Homo sapiens) (P37231 whole entry, looked up): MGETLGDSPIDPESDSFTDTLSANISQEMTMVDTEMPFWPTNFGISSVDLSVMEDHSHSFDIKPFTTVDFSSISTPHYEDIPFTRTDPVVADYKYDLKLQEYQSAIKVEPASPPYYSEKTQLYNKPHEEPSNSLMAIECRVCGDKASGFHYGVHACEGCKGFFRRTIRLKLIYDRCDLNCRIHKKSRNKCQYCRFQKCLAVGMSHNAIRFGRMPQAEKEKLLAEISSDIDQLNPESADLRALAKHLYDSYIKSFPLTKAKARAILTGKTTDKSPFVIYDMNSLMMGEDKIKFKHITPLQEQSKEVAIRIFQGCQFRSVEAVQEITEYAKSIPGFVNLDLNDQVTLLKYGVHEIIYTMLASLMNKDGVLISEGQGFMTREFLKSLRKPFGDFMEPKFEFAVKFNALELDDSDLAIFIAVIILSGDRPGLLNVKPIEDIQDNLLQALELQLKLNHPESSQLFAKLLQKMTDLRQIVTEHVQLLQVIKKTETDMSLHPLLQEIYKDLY
# Chain of Bile acid receptor (Homo sapiens) (Q96RI1 whole entry, looked up): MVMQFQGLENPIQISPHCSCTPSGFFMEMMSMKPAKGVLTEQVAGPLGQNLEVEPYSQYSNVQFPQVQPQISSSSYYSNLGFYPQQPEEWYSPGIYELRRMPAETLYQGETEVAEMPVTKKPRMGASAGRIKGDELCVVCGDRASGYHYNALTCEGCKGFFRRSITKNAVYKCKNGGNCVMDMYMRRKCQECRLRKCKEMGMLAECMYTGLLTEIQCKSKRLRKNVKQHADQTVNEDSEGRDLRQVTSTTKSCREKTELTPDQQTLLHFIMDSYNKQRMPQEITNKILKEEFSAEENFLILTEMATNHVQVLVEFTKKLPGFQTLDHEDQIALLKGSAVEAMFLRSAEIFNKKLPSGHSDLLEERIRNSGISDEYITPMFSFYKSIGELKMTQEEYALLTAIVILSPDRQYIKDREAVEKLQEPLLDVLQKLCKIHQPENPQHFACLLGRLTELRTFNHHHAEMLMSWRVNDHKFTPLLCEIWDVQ
structure (smiles),measurement,setting,value
CCCOC(=O)c1ccccc1C(=O)OCCC,Potency,[1],inactive
same,Potency,[2],inactive
same,Potency,[3],inactive
same,Potency,[4],inactive
same,Potency,[5],inactive
same,Potency,[6],inactive
same,Potency,[7],inactive
same,Potency,[8],inactive
same,Potency,[9],inactive
same,Potency,[10],inactive
same,Potency,[11],inactive
same,Potency,[12],inactive
same,Potency,[13],inactive
same,outcome,[14],inactive
same,Potency,[15],inactive
same,Potency,[16],inactive
same,outcome,[17],inactive
same,outcome,[18],inactive
same,max response,[19],2.17%
same,Potency,[20],inactive
same,outcome,[21],inactive
same,max response,[22],8.06% and -8.01%
same,Potency,[23],inactive
same,outcome,[24],inactive
same,max response,[25],3.93% and -2.34%
